Screens (PubChem)
Compounds with a hit are over-represented: about 6.7% of the library has one in this group of screens.
Pf Dd2 inh: P. falciparum Dd2 growth inhibitors, primary screen, SYBR Green fluorescence, single dose replicates; 94,000 compounds, 2.3% hits; AID 1159554, 2015; 72 h; stronger effect = lower value; activity change, % at 10 µM; in the data active = activity change below about -80%; inconclusive = no clear call, values can overlap the other calls
T cruzi growth-1: T. cruzi intracellular proliferation inhibitors, primary screen, cell-based, beta-gal Tulahuen parasites, NIH3T3 host, luminescence; T. cruzi beta-gal in NIH3T3, GalScreen luminescence, 90 h; inhibition, % at 8.34 µM; 77,000 compounds, 5.9% hits; AID 624255, 2012;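 active = mean inhibition above about 93%, with at least 55% of replicates each passing it, limit read from the data, passing the limit was not always enough; inconclusive = only one of those two conditions holds; inactive = neither condition holds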
C diff growth: C. difficile growth inhibitors, primary screen, HTS | Clostridium difficile clinical isolate growth, OD600, 24 h; stronger effect = lower value | growth activity, negative = inhibition, % at 16 µg/mL (by protocol) | 86,000 compounds, 0.25% hits;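 active = mean growth activity at or below -80% and every replicate also at or below -80%; inconclusive = mean at or below -80% but some replicate above -80%; inactive = mean growth activity above -80%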
T cruzi growth-2: T. cruzi intracellular proliferation inhibitors, confirmation, cell-based, NIH3T3 host, beta-gal parasite, luminescence, cherry-pick | shares compounds with T cruzi growth-1 | T. cruzi beta-gal in NIH3T3, GalScreen luminescence, 90 h | inhibition, % at 8.35 µM | 5,600 compounds, 72% hits;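 active = mean replicate inhibition above about 95% and at least 55% of replicates individually reaching it, limit read from the data; inconclusive = only one of the two criteria is met; inactive = neither criterion is met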
T cruzi growth-3: inhibitors of intracellular T. cruzi replication, confirmation, NIH3T3 host cells, beta-gal parasites, cherry-pick, set 2 | AID 651740, 2012 | T. cruzi beta-gal in NIH3T3, GalScreen luminescence, 90 h | 5,600 compounds, 21% hits | inhibition, % at 2.09 µM | shares compounds with T cruzi growth-1;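 active = mean inhibition above about 95%, with at least 55% of replicates also reaching it, limit read from the data; inconclusive = meets just one of the two conditions; inactive = meets neither condition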
3T3 cytotox: cytotoxicity in mouse NIH/3T3 fibroblasts, confirmation, cytotoxicity control for T. cruzi proliferation inhibitor project, cell-based, cherry-pick, single point | 5,600 compounds, 14% hits | shares compounds with T cruzi growth-1 | AID 651742, 2012 | NIH/3T3 viability, CellTiter-Glo ATP luminescence, 90 h | cytotoxicity (signal decrease), % at 8.35 µM;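 active = mean signal decrease across replicates above about 35% based on untreated-well scatter, with enough replicates individually passing, limit read from the data; inconclusive = no rule stated though some were filed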
NIH3T3 tox 2: NIH/3T3 fibroblast cytotoxicity, confirmation, cytotoxicity control, cell-based, cherry-pick, single point, set 2. shares compounds with T cruzi growth-1. NIH/3T3 viability, CellTiter-Glo ATP luminescence, 90 h. inhibition, % at 24.9 µM. 5,600 compounds, 56% hits;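 active = mean loss of cell viability signal at or above a set limit, and enough replicates individually reaching it; inconclusive = meets only the mean limit or only the replicate share; inactive = meets neither condition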
Large screens that a line does not name were inactive (follow-up assays come after a bar, where shown).

O=C(c1ccc(F)cc1)N1CCCCN2[C@H](CO)[C@H](c3ccc(-c4ccc(F)cc4)cc3)[C@@H]2C1	T cruzi growth-1 104.7 | T cruzi growth-2 108.1 | T cruzi growth-3 inactive | 3T3 cytotox inactive | NIH3T3 tox 2 72.7
C[C@@H]1CCCCO[C@H](CN(C)C(=O)CCCN(C)C)[C@H](C)CN([C@@H](C)CO)C(=O)c2cc(NS(C)(=O)=O)ccc2O1	none (no result: Pf Dd2 inh)
O=C(C[C@@H]1CC[C@@H]2[C@H](COC[C@@H](O)CN2CCC(F)(F)F)O1)N1CCC(Cc2ccccc2)CC1	T cruzi growth-1 inconclusive | T cruzi growth-2 inconclusive | T cruzi growth-3 inactive | 3T3 cytotox inactive | NIH3T3 tox 2 inactive
COc1ccc2c3c(n(C)c2c1)[C@H](CO)N(C(=O)c1ccc(F)cc1)CC31CCN(C(=O)c2ccc(F)cc2)CC1	none (no result: T cruzi growth-1)
COc1ccccc1-c1ccc([C@H]2[C@@H](C#N)N(C(=O)C3CC3)[C@@H]2CO)cc1	T cruzi growth-1 103 | T cruzi growth-2 110 | T cruzi growth-3 inactive | 3T3 cytotox inactive | NIH3T3 tox 2 35
CO[C@@H](CN(C)S(=O)(=O)c1ccc(Cl)cc1)[C@H](C)CN(C(=O)Nc1ccccc1F)[C@H](C)CO	none (no result: C diff growth)
Cc1ccc(S(=O)(=O)Nc2ccc3c(c2)C(=O)N([C@H](C)CO)C[C@H](C)[C@H](CN(C)S(=O)(=O)c2ccc(Cl)cc2)OCCCC[C@@H](C)O3)cc1	T cruzi growth-1 inconclusive | T cruzi growth-2 101 | T cruzi growth-3 inactive | 3T3 cytotox inactive | NIH3T3 tox 2 inactive
C[C@H](O)C#Cc1ccc2c(c1)O[C@@H](CN(C)C(=O)Nc1ccccc1)[C@@H](C)CN([C@@H](C)CO)S2(=O)=O	none
O=C(Nc1cccc(F)c1)N[C@@H]1CC[C@@H](CCNS(=O)(=O)c2cccc(Cl)c2)O[C@@H]1CO	T cruzi growth-1 121 (no result: C diff growth) | T cruzi growth-2 inactive | T cruzi growth-3 inactive | 3T3 cytotox inactive | NIH3T3 tox 2 inactive
COc1ccc2c3c(n(C)c2c1)[C@@H](CO)N(C(=O)CN1CCOCC1)CC31CCN(C)CC1	none (no result: T cruzi growth-1, C diff growth)
CCCNC(=O)C[C@H]1CC[C@@H]2[C@@H](COc3ccc(NC(=O)NCC)cc3C(=O)N2C)O1	none
O=C(Nc1cc(Cl)cc(Cl)c1)N[C@@H]1CC[C@@H](CCNS(=O)(=O)c2cccc(F)c2)O[C@@H]1CO	T cruzi growth-1 147 | T cruzi growth-2 104 | T cruzi growth-3 inactive | 3T3 cytotox inactive | NIH3T3 tox 2 65
C[C@H]1CN([C@@H](C)CO)C(=O)c2cc(NS(=O)(=O)c3ccccc3)ccc2O[C@H]1CN(C)Cc1ccccc1	none
COc1ccc(S(=O)(=O)Nc2cccc3c2O[C@H](CN(C)S(=O)(=O)c2ccccc2)[C@H](C)CN([C@@H](C)CO)C3=O)cc1	none
C[C@@H]1CN([C@@H](C)CO)S(=O)(=O)c2ccc(C3=CCCCC3)cc2O[C@@H]1CN(C)S(C)(=O)=O	none
CS(=O)(=O)Nc1ccc2c(c1)[C@@H]1C[C@@H](CC(=O)NCCc3ccccc3)O[C@H](CO)[C@@H]1O2	none
O=C(C[C@@H]1CC[C@@H]2[C@H](COC[C@@H](O)CN2S(=O)(=O)c2ccccc2)O1)NCc1ccc(-c2ccccc2)cc1	Pf Dd2 inh -90, T cruzi growth-1 105 | T cruzi growth-2 105 | T cruzi growth-3 inactive | 3T3 cytotox inactive | NIH3T3 tox 2 inactive
CCCNC(=O)N(C)C[C@H]1Oc2cc(C#Cc3ccccn3)ccc2S(=O)(=O)N([C@@H](C)CO)C[C@@H]1C	none (no result: T cruzi growth-1)
N#C[C@H]1[C@@H](c2ccc(-c3cccc(F)c3)cc2)[C@@H](CO)N1S(=O)(=O)c1cccc(F)c1	none
C[C@@H]1CN([C@H](C)CO)C(=O)c2cc(NC(=O)Nc3ccc4c(c3)OCO4)ccc2O[C@@H](C)CCCCO[C@H]1CN(C)S(=O)(=O)c1ccc(F)cc1	none
